# MRP-1 activ: MRP-1 activation | H69AR cells + doxorubicin, viability rescue, CellTiter-Glo | viability increase, % at 10 µM | actives 0.61% (n = 140,000) | AID 799;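 active = viability gain under doxorubicin at or above a set limit, the compound median plus 3 SD, cut at about 4.7% in these data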;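 note: MRP-1 overexpressing cells given doxorubicin 25 µM after compound pretreatment; 18-22 h compound pretreatment then 72 h with doxorubicin before readout; 0% = doxorubicin-only wells and 100% = vehicle-treated cells without doxorubicin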
# MRP resist rev: compounds reversing MRP-mediated drug resistance | H69AR cells + 2 uM doxorubicin, CellTiter-Glo, 72 h | actives 0.04% (n = 85,000) | differential viability (reversal), % at 10 µM;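 active = viability drop by adding the cancer drug above about 55%, with treated viability meeting a 40% cutoff, limit read from the data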;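 note: viability without doxorubicin minus viability with 2 µM doxorubicin for each compound; larger differential means the compound sensitizes cells more to doxorubicin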
# Phagocytosis inh: blocks phagocytosis by macrophages | actives 0.07% (n = 110,000) | AID 1029 | J774A.1 macrophage IgG-bead phagocytosis, imaging | inhibition, % at 5 µM;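 active = inhibition above the mean of the plate negative controls plus 5 SD, cut at about 13% in these data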;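 note: phagocytic index as fraction of beads internalized from green versus red external bead signal; plate controls were DMSO negative control for no effect and cytochalasin-D positive control for full effect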
# Numbers without * were called inactive; nt = no result given; [ ] = another dose, or the depositor's remark. Only some compounds are listed: those with a hit (about 0.69% of all), similar ones and a draw of the others.
SMILES,MRP-1 activ,MRP resist rev,Phagocytosis inh
COc1ccc(OC)c(-c2cc(C(=O)Nc3c(C)nn(Cc4ccccc4Cl)c3C)no2)c1,5.5*,3,-2
C#CC(=O)N(c1cc(OC)ccc1OC)C(C(=O)NC1CCCC1)c1cccs1 (configuration not stated),-5,nt,73*
CCOC(=O)c1sc(Nc2nc3c(OC)cccc3s2)cc1C,-1,nt,-14
S=c1[nH]ncn1/N=C/c1ccccn1,-2,nt,-2
CCSc1nnc(NC(=O)c2cc(C)on2)s1,0,16,nt
CCn1c(SCc2ccc(Cl)cc2)nc2nc3c(cc2c1=O)CCCC3,5.4*,nt,13
Cc1ccc(/C=N/NC(=S)NC(C)C)o1,-1,nt,-1
Cc1nc(/N=C(\N)NC(=O)N2c3ccccc3Sc3ccccc32)nc2ccccc12,6.5*,nt,-7
O=C(Nc1nc(-c2cccc([N+](=O)[O-])c2)cs1)C(c1ccccc1)c1ccccc1,8.9*,nt,0
Cc1[nH]nc(SCC(=O)NCc2ccc(F)cc2)c1[N+](=O)[O-],-2,nt,-8
COc1ccc(CNc2nc(NCc3ccc(OC)cc3)n(S(C)(=O)=O)n2)cc1,5.1*,11,0
COc1ccccc1OCC(=O)NCCSCc1cccc(Cl)c1,0,nt,-4
Cc1cccc(NC(=O)CSc2nc3[nH]ncc3c(=O)[nH]2)c1C,-2,nt,nt
Cc1ccc(S(=O)(=O)N2CCN(CC(=O)N/N=C\C(Cl)=C\c3ccccc3)CC2)cc1,0,nt,-7
Nc1c(C(=O)Nc2ccccc2)sc2nc(-c3ccco3)ccc12,-4,-17,-1
N#Cc1c(-c2ccccc2)nc(SCC(=O)N(c2ccccc2)c2ccccc2)[nH]c1=O,7.5*,nt,-5
Cc1cc([N+](=O)[O-])nn1CC(=O)N1c2ccccc2CC1C (configuration not stated),-1,nt,-6
COc1ccc(OC)c(NC(=O)Cc2coc3cc(C)cc(C)c23)c1,-1,16,1
O=C(Nc1nnc(C(F)(F)F)s1)C1COc2ccccc2O1 (configuration not stated),5.3*,-11,-2
CC1(C)Cc2c(c(-c3ccccc3)[nH]c(=O)c2C#N)CS1,-3,-13,2
CC(=O)c1nc(N2C(=O)CC(Cc3ccccc3)C2=O)sc1C (configuration not stated),0,nt,1
CC(C)Cn1c2c(c(O)c(C(=O)Nc3nccs3)c1=O)CCCC2,5.7*,-13,nt
CCOc1ccccc1NC(=O)CSCC(=O)Nc1ccccc1,-2,-1,1
O=C(COC(=O)CNS(=O)(=O)c1cccc(Br)c1)NC(=O)Nc1ccc2c(c1)OCCO2,-2,nt,-4
Cc1cccc(N2C(=O)CC(N3CCN(c4ccccc4)CC3)C2=O)c1 (configuration not stated),0,-7,0
SMILES,MRP-1 activ,MRP resist rev,Phagocytosis inh
COc1ccc(NC(=O)c2ccc(C(=O)c3cc(OC)ccc3OC)cc2)cc1,-3,nt,3
CCOC(=O)Cc1csc(/N=C/c2c(O)n(-c3ccccc3C(F)(F)F)c(=O)c3ccccc23)n1,-2,nt,-9
CCOC(=O)c1c(CN(C)C)n(-c2ccc(C)cc2)c2cc(Br)c(O)cc12,-4,nt,-1
C=CCn1c(COc2ccc(Cl)cc2)nnc1SCC(=O)N1CC(=O)Nc2ccccc21,4.7*,16,-1
Cc1cccc(NC(=O)C2CC(=O)NC(Nc3nc4ccccc4s3)=N2)c1 (configuration not stated),1,nt,-8
COC(=O)c1ccc(C(=O)OCc2nc3cc4ccccc4cc3[nH]2)cc1,-2,-23,nt
Clc1cnc(N/N=C/c2cccs2)c(Cl)c1,-4,81*,-2
Cc1cc(=O)n(C)c(=O)n1CCCCCCOc1cccc([N+](=O)[O-])c1,-3,nt,-6
O=C1N/C(=N\N=C\c2ccccn2)SC1Cc1cccc(SC(F)F)c1 (configuration not stated),-1,nt,nt
COc1ccccc1-n1c(SCC(=O)Nc2ccc(F)cc2)nc2c(c1=O)SCC2,-3,-32,0
CCOC(=O)C1=C(C)N=C2SC(C)C(=O)N2C1c1ccc(OCC)c(OCC)c1 (configuration not stated),3,13,-2
Cc1cccc(CC2S/C(=N/c3ccccn3)NC2=O)c1 (configuration not stated),10*,-11,nt
COc1ccc(-c2cnnc(N/N=C/C(C)=C/c3ccccc3)n2)cc1,-1,nt,-9
Cc1nc2cc(-c3ccc(Cl)cc3)nn2c(C)c1CCC(=O)NC(C)c1ccc2c(c1)OCCO2 (configuration not stated),5.5*,nt,nt
COc1ccc(CN=C2NC(=O)CC(C(=O)Nc3ccc([N+](=O)[O-])cc3C)S2)cc1 (configuration not stated),4,nt,-8
Oc1ccccc1-c1cc(-c2ccccc2)no1,-4,nt,nt
O=C(CSCc1cccc(Cl)c1)Nc1ccccc1-c1ccccc1,-3,nt,-13
CCn1nnnc1SCC(=O)Nc1ccc2c(c1)OCO2,-4,-9,nt
Cc1cccc(NC(=O)CSc2nc(-c3ccccc3)c(C#N)c(=O)[nH]2)c1C,9.1*,nt,nt
COc1ccc(C(=O)Nc2ccccc2Cc2ccccc2)c(OC)c1,5.3*,nt,-10
N#Cc1c(N)n(CCOC(=O)c2cccc(Br)c2)c2nc3ccccc3nc12,5.7*,6,-1
COc1ccc(-c2cc3nc(-c4ccccc4)cc(N4CCC5(CC4)OCCO5)n3n2)cc1,9.0*,2,-1
COc1ccccc1OCc1csc(NC(=O)c2ccco2)n1,1,-1,1
CCOc1ccc(S(=O)(=O)N2CCN(C(=O)c3sccc3C)CC2)cc1,1,10,0
CS(=O)(=O)Nc1nnc(Cc2ccccc2)s1,7.9*,-10,nt
SMILES,MRP-1 activ,MRP resist rev,Phagocytosis inh
Cc1ccc(NC(=O)NC2CCCN2S(=O)(=O)c2ccc(Cl)cc2)cc1 (configuration not stated),1,10,-1
O=C(Nc1nnc(CCN2CCOCC2)s1)C1CCCCC1,0,1,0
CC(/C=C1\SC(=S)N(CCCC(=O)Nc2ccc(C(=O)O)c(O)c2)C1=O)=C\c1ccccc1,4.8*,nt,-4
Cc1nn(Cc2ccc(Cl)cc2Cl)c(C)c1NC(=O)NC12CC3CC(CC(C3)C1)C2,-1,nt,-1
N=C(N)SCc1cn2ccccc2n1,4.9*,nt,-9
COC(=O)C(Cc1ccc(OC(=O)c2ccc(C)cc2)cc1)N1Cc2ccccc2C1=O (configuration not stated),1,nt,0
CCOC(=O)C1=C(C)N(CCCC(=O)NCc2ccc3c(c2)OCO3)C(=O)NC1c1ccc(Br)cc1 (configuration not stated),0,nt,nt
COc1ccc(/C=C/C(=O)NCc2c(C)nn(C)c2C)cc1COc1ccc(Br)cc1,3,nt,nt
CC[n+]1c(/C=C/Nc2ccccc2)sc2ccccc21,-2,nt,-2
CC1CCCCN1CC(=O)Nc1ccccc1Sc1ccccc1 (configuration not stated),-2,nt,nt
O=C(NC(=S)Nc1ccc(N2CCOCC2)cc1)c1cncc(Br)c1,-3,nt,-4
COc1ccc(CNC(=O)c2ccc(S(=O)(=O)N3CCCC3)cc2)cc1OC,0,-4,0

# Screening results deposited in PubChem BioAssay by several laboratories.
